Measurements: the supplement of paper PMC11732987, “Enantioselective OTUD7B fragment discovery through chemoproteomics screening and high-throughput optimisation” (Communications Chemistry, 2025)

Tests used:
Assay in all cases: log2 ratio of Biotin-Ahx-Ub-VS probe labelling (fragment/DMSO); higher = less target engagement (more negative = stronger competition), active = hit call of the paper (q ≤ 0.05, log2 ratio ≤ -1)
Conditions in all cases: compound concentration: 200 uM; treatment time: 3 h
USP34 = USP34 (UniProt Q70CQ2)
Summary of the method: (§1)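 Triplicate samples of HEK293T lysate, 495 µg each, received fragment at 200 µM or vehicle for 3 h, followed by Biotin-Ahx-Ub-VS (0.5 µM final) for 1 h. After NeutrAvidin enrichment of labelled DUBs and LysC/trypsin digestion, peptides were run by diaPASEF LC-MS/MS. The values are average log2 fragment/vehicle ratios from global-median-normalised Spectronaut label-free quantities, tested by unpaired t-test on proteins having ≥2 unique peptides.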

USP36 = biological target: T1, USP36 (UniProt Q9P275)
T1 sequence (whole entry): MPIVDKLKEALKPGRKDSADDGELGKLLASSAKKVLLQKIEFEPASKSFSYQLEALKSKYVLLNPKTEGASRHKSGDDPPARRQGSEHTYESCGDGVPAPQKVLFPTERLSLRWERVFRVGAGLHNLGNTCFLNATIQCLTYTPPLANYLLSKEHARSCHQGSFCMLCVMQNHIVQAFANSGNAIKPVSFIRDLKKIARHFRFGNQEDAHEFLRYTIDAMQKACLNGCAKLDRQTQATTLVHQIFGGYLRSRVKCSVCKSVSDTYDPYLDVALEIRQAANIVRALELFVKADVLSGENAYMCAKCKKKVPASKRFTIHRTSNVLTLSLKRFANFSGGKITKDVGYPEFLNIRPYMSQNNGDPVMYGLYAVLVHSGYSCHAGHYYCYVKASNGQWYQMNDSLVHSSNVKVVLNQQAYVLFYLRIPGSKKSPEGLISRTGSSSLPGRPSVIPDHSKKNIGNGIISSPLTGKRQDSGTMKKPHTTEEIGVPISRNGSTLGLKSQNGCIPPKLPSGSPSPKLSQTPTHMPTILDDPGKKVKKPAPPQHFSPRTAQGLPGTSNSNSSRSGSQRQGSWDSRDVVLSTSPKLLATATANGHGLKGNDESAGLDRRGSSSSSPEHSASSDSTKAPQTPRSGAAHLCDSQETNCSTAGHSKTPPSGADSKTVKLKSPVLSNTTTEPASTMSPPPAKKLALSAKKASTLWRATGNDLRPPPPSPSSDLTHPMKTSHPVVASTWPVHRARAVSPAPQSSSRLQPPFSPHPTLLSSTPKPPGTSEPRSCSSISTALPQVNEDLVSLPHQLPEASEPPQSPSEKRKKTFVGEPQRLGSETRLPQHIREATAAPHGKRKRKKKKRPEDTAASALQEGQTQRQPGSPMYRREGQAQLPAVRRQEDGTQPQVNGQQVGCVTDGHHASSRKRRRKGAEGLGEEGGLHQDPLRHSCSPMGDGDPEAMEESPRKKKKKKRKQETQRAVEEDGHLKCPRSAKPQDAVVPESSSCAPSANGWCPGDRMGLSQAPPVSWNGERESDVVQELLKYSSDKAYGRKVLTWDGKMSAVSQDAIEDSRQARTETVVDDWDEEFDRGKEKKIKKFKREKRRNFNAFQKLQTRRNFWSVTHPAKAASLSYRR
Summary of the method: as §1

USP38 = biological target: T2, USP38 (UniProt Q8NB14)
T2 sequence (whole entry): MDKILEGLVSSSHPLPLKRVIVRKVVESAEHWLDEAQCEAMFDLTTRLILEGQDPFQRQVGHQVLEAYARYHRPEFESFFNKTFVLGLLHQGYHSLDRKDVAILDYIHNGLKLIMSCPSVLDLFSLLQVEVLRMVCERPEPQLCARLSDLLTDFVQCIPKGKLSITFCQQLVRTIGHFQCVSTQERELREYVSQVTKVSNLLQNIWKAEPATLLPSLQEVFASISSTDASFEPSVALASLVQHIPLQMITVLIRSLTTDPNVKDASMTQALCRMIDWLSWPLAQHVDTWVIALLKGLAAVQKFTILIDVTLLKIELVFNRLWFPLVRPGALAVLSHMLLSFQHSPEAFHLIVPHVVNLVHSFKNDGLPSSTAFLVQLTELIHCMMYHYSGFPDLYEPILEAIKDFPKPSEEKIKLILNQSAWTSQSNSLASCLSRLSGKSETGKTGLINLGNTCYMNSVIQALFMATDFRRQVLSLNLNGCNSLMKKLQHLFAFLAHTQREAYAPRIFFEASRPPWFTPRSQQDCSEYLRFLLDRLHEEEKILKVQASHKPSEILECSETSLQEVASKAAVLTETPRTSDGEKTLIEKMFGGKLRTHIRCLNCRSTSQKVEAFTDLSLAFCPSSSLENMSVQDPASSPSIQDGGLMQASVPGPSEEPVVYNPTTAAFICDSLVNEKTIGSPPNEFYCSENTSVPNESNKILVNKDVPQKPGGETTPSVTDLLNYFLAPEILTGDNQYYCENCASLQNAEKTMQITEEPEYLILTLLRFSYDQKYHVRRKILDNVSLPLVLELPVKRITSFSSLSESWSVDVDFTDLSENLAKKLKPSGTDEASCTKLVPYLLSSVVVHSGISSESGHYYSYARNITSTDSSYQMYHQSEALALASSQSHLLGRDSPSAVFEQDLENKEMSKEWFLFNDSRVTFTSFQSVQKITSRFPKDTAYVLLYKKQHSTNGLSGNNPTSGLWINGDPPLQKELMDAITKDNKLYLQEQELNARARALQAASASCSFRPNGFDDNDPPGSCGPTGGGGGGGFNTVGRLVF
Summary of the method: as §1

USP39 = biological target: T3, USP39 (UniProt Q53GS9)
T3 sequence (whole entry): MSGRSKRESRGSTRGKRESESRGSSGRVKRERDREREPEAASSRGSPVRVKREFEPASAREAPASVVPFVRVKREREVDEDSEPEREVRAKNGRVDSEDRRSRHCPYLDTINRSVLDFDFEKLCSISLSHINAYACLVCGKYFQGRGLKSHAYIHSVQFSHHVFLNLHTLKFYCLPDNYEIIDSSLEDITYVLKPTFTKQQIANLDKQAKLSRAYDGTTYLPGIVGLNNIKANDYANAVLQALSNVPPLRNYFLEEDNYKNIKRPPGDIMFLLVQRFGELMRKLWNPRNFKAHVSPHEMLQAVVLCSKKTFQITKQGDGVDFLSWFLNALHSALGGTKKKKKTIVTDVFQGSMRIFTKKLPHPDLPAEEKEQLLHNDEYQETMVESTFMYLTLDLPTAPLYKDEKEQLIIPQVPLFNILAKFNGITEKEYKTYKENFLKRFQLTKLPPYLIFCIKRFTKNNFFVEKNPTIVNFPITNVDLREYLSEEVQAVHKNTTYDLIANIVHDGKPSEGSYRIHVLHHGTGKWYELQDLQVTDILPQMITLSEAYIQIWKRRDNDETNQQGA
Summary of the method: as §1

USP4 = biological target: T4, USP4 (UniProt Q13107)
T4 sequence (whole entry): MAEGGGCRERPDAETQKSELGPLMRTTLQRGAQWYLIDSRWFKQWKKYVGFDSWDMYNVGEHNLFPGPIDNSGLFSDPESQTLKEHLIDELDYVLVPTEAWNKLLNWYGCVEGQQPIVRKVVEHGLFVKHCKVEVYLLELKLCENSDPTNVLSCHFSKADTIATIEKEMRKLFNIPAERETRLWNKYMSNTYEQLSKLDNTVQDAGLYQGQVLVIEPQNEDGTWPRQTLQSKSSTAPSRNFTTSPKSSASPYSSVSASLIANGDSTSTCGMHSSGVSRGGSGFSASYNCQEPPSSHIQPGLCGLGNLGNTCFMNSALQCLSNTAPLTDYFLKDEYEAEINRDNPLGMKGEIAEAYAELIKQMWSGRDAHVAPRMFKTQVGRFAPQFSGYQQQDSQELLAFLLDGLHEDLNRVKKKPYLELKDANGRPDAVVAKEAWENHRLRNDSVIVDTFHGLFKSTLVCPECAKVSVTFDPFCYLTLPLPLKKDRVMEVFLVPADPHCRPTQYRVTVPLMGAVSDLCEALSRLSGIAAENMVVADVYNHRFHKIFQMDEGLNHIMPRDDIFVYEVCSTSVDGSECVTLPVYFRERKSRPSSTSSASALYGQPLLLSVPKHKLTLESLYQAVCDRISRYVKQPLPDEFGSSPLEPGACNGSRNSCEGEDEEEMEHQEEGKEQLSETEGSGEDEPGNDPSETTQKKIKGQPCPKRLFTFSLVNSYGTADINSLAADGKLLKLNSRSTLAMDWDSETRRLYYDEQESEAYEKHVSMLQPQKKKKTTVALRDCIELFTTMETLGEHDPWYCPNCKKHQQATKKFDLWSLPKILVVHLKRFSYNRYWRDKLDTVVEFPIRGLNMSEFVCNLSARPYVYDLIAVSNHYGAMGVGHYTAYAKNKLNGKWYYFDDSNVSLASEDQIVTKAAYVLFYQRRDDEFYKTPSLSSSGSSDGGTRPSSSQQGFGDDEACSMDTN
Summary of the method: as §1

Measured: log2 ratio of Biotin-Ahx-Ub-VS probe labelling

USP34, sequence (Q70CQ2 whole entry, the tested form may be a part): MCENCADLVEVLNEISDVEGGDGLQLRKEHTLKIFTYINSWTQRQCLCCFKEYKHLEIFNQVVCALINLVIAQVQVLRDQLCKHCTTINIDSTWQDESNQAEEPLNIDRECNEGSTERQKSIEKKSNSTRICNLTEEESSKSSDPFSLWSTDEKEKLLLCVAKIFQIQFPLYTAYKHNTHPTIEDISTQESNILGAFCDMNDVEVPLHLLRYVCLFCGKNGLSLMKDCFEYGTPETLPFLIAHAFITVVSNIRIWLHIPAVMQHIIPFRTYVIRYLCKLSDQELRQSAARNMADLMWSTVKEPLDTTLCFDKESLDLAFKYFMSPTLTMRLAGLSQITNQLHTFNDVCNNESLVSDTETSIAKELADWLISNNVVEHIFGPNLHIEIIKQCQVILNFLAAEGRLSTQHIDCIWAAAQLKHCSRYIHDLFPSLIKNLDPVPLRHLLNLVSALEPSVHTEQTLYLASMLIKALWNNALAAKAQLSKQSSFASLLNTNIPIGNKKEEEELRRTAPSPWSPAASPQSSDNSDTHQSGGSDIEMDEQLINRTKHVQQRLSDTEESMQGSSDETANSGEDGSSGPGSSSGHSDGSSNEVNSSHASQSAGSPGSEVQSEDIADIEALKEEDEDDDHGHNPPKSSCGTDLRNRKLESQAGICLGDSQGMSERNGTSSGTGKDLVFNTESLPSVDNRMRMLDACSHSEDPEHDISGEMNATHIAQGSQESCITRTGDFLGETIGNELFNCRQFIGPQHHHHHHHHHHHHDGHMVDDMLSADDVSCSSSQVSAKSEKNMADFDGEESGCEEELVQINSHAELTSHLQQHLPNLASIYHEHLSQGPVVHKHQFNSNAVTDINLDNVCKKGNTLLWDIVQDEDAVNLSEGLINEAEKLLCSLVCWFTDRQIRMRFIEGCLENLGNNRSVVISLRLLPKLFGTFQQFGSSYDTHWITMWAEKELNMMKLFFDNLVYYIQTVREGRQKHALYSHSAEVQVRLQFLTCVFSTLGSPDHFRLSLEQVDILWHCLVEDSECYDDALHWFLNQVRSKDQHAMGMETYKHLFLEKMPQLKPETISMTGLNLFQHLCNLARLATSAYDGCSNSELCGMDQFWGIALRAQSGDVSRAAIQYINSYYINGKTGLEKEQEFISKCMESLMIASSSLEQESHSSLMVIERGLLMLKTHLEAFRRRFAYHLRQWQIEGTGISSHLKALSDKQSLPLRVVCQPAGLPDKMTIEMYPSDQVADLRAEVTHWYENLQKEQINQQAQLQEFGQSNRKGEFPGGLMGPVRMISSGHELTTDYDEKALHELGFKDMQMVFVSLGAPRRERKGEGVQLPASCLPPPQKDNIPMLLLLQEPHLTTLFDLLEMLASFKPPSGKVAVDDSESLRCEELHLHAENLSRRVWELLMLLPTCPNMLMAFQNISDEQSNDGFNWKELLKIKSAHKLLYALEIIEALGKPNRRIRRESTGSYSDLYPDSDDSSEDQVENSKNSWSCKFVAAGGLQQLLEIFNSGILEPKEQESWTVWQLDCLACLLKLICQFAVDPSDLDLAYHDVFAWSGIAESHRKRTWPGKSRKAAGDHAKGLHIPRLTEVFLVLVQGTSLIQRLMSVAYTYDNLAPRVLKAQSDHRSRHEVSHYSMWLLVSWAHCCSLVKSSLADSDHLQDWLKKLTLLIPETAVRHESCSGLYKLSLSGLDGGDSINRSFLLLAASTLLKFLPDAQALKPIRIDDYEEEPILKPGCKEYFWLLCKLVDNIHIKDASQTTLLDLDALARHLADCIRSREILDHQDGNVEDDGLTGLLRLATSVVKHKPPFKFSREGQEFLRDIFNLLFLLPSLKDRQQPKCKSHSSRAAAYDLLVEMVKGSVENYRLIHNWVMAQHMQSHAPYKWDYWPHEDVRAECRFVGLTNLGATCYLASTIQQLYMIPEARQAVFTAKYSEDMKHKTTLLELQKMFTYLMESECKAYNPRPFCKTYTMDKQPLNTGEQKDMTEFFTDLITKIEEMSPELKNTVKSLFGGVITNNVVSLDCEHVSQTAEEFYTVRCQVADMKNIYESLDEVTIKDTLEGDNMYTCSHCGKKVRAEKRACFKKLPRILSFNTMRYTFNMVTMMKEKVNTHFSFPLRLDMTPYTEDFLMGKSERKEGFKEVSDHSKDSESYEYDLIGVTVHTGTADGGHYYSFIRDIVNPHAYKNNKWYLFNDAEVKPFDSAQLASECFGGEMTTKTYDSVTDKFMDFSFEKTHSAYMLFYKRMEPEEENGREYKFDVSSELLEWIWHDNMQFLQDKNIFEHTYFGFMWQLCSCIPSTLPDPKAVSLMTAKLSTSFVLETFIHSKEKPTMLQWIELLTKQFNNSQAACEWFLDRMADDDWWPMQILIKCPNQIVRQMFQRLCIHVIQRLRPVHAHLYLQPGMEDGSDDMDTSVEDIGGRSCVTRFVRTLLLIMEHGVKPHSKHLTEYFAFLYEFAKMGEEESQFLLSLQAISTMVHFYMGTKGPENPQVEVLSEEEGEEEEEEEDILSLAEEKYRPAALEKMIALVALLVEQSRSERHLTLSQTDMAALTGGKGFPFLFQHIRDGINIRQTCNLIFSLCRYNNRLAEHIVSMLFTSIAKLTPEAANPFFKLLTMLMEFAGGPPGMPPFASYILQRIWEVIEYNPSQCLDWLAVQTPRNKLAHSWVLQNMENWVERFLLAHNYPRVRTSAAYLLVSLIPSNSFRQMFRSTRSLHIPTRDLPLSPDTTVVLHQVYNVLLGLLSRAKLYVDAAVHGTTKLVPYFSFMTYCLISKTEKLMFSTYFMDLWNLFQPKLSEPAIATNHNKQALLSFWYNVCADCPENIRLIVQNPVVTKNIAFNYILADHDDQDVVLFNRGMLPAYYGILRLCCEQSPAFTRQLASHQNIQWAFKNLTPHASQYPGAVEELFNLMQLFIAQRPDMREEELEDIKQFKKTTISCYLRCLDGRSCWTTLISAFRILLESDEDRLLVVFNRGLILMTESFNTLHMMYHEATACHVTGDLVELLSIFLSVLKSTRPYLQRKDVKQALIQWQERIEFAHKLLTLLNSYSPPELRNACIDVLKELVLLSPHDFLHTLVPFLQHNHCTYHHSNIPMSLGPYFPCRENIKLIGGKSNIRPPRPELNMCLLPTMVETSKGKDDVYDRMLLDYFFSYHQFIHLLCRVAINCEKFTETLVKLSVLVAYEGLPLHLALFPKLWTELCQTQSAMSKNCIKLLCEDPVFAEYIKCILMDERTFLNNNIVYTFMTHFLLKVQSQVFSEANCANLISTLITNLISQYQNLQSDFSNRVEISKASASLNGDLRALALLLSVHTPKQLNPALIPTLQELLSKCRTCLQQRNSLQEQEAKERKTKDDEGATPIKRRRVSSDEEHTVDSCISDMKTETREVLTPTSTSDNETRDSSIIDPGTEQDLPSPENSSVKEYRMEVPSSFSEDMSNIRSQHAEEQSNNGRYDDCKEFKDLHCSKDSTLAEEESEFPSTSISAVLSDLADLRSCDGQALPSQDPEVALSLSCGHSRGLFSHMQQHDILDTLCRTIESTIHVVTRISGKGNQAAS

O=C(CCl)N(C1=CCCCC1)C1CC1
inactive: USP34 -0.0141 | USP36 -0.116 | USP38 -0.172 | USP39 -0.177 | USP4 0.0249
